Screening data from PubChem.
Only a selection was taken, and hits are over-represented in it overall.
Pf Dd2 growth: qHTS Primary assay for Inhibitors of Plasmodium falciparum Dd2 growth in vitro. 120,000 tested, 4.3% active. P. falciparum Dd2 growth, SYBR Green, 72 h. Potency, µM (highest dose often 28.9 µM), for the others: top-dose activity, negative = inhibition, hits mostly inhibitors; active means well fitted inhibition curve with a large enough effect;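 further: plate controls were DMSO vehicle for no effect and reference drug for full effect; nearly all actives have a fitted effect of over 65% in size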
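Readout: SYBR Green fluorescence, 485 nm excitation, 535 nm emission, after ~16 h lysis at 37C. Before that, Dd2-infected red cells (2.5% hematocrit) grew 72 h with compound, 29 uM top final concentration.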
An asterisk follows results filed as active; i = inactive; [ ] = dose if it differs, or a comment. Potency means the concentration at half of the fitted maximal effect.

SMILES | Pf Dd2 growth
COc1ccc(NC(=O)N2CC[C@@H](CO)N(C)c3cccnc3C2)cc1 | -10.1%[44.1 µM]
CC[C@H]1CN(C(=O)Nc2cccc(C(F)(F)F)c2)CC[C@H]1CC(=O)NCc1ccc(OC)cc1 | i
O=C(NCC1CCCO1)c1ccc(CN2C(=O)NC3(CCOCC3)C2=O)cc1 (stereo not drawn) | 30.8%
CN1CCC2(C1)CN(Cc1ccccc1)c1ccc(C(=O)NCc3cccs3)cc12 (stereo not drawn) | 7.08µM*
Cc1nc(-c2ccc(Cl)cc2)n(CC(=O)N2CCN(c3ccc(F)cc3)CC2)c(=O)c1CCO | i
CCc1ccc(CNC(=O)c2cc(-c3ccc(Br)s3)nc3ccccc23)cc1 | i
COCCNC(=O)[C@@H]1C[C@H](Oc2cccnc2)CN1C(=O)COc1ccccc1 | 10.9%
O=C(Cn1c(=O)n(-c2ccccc2)c(=O)c2c3c(sc21)CCCC3)Nc1ccc(F)cc1 | 18.5%
CNC(=O)CCn1ncc2cc(OC3CCc4cccc(-c5ccnc(C)c5)c43)ccc21 (stereo not drawn) | -0.1%[44.1 µM]
CC1CCC2(CC1)NC(=O)N(CC(=O)Nc1ccc3c(c1)OCO3)C2=O (stereo not drawn) | i
C=Cc1ccc(CSc2nc(-c3ccccc3C)nc3c2Cc2c(CO)cnc(C)c2O3)cc1 | 5.62µM*
O=C(NCc1ccncc1)c1cn(C2CNC2)nn1 | -14.8%
COc1ccccc1CN1CCC(c2nn(Cc3ccccc3)c(=O)[nH]2)CC1 | i
CCN1CC(CN(C)Cc2nc(Cc3cccc(F)c3)no2)CC1=O (stereo not drawn) | 2.9%
O=C1COCCN1c1cc(-c2ccccc2Oc2ccccc2)cn2cncc12 | i
COc1ccc(-c2nc(C(C)C)nc3c2CCN(C(=O)c2cccc(Cl)c2)CC3)cc1 | 5.62µM*
CCn1c(=O)n(-c2ccc3c(c2)OCO3)c2nc(-c3cccc(OC)c3OC)nc(C(N)=O)c21 | 5.8%
CC(C)C(=O)N1CCC(Oc2ncccc2C(=O)N(C)C)C1 (stereo not drawn) | 30.9%
Cn1nc(C2CCCN2)c2c(C(=O)N3CCOCC3)cc(C3CC3)nc21 (stereo not drawn) | 0.4%
O=C(NCc1ccncc1)C1CCN(C(=O)c2ncn3c2COC(c2ccccc2)C3)CC1 (stereo not drawn) | i
CCC(=O)N1CCc2cc(Br)cc(S(=O)(=O)NCCc3ccccc3)c21 | -24.3%
CS(=O)(=O)c1ccc(CN2CCOC[C@H]2c2ncc(-c3ccc(Cl)s3)[nH]2)cc1 | i
CCc1cccc(NC(=O)CC2=C3CCCCC3NC2=O)c1 (stereo not drawn) | -9.4%
O=C(C[C@@H]1CCNC[C@@H]1Cc1cc(-c2ccccc2)on1)N1CCOCC1 | 10.4%[44.1 µM]
Cc1cc(C)cc(OCCn2c(CCNC(=O)C3CCCCC3)nc3ccccc32)c1 | 9.6%
SMILES | Pf Dd2 growth
Cc1ccc(C)c(N2CCN(S(=O)(=O)c3ccc4[nH]c5c(c4c3)CCCCC5)CC2)c1 | 8.91µM*
Cn1cccc1C(=O)N1CCCN(S(=O)(=O)c2ccccc2)CCC(=O)NCC1 | -10.7%
Cn1cc(CN2C[C@H](C(=O)Nc3nccs3)C[C@@H]2c2cccc(C(F)(F)F)c2)cn1 | -26.1%[44.1 µM]
COc1ccc(C[C@H](NC(=O)[C@@H]2C[C@H](NC(=O)CC(C)(C)C)CN2C(=O)CC(C)(C)C)C(N)=O)cc1 | 6.8%
CN(Cc1ccccc1)C(=O)CCNc1c(-c2cccc(F)c2)nc2cnccn12 | -7.6%
O=C1COc2ccc(Nc3ccc(Cl)cc3)nc2CN1Cc1nc2ccccc2s1 | -22.6%[44.1 µM]
O=c1[nH]c(C2CCCN(CC3CCCCC3)C2)nn1-c1ccccc1 (stereo not drawn) | i
Cc1nn(-c2ccccc2)c2nc(C3CC3)cc(C(=O)NCc3ccccc3Cl)c12 | i
CCC(C)NC(=O)C1COC2(CCN(C(=O)c3ccc(F)cc3)CC2)N1C(=O)c1ccccc1 (stereo not drawn) | -2.2%
CO[C@H]1C(=O)N(C(C)C)[C@H]1C1CCN(Cc2cccc(F)c2)CC1 | -24.7%
COc1ccccc1-c1ncc2c(n1)OCCN(c1cccc(C(F)(F)F)c1)C2=O | i
CCC(C)NC(=O)CSc1c2c(nc3cc(Cl)ccc13)CCCC2 (stereo not drawn) | -9.1%
Cc1noc([C@@H]2CN(C(=O)c3ccco3)C[C@H]2COCC2CC2)n1 | 12.5%
COc1ccc(CN(C(=O)c2ccco2)c2ccc(CC(=O)NCCc3ccccc3)cc2)cc1 | 3.98µM*
CCOc1ccccc1CN1CCC2(CC1)CN(C(C)=O)CC2COC (stereo not drawn) | -6.3%
CC1CCCN(Cc2nc3c(c(=O)n(C)c(=O)n3C)n2Cc2ccc(Cl)cc2)C1 (stereo not drawn) | 22.1%
COc1ccc([C@H]2C[C@@H](O)[C@@H](O)[C@@H]2NC(=O)c2ccc(OC)c(OC)c2)cc1 | -5.9%[44.1 µM]
COc1ccc(N2CCN(c3nc(C(=O)NC4CC4)cs3)CC2)cc1 | i
C#CCN(C)CC[C@@H]1CC[C@H](O)[C@@H](C(=O)N(C)Cc2ccccc2)O1 | -12.4%[44.1 µM]
COCCNc1ccc2nnc(-c3cc(C#N)ccn3)n2n1 | 24.6%[44.1 µM]
CC[C@H]1CN(C(=O)Nc2cccc(OC)c2)CC[C@H]1CC(=O)NCc1cccnc1 | 0.9%[44.1 µM]
Cc1ccccc1N(C)C1CN(Cc2cccnc2)C1 | 12.6µM*
CCCc1nnc(NC(=O)C2c3ccccc3C(=O)N(CCOC)C23CCCCC3)s1 (stereo not drawn) | 10µM*
Cc1nn(C)c(C)c1CCCN(C)C(=O)C1CCCN(Cc2cccnc2)CCC(=O)NCC1 (stereo not drawn) | -26.1%
COc1ccccc1-c1cc(NCc2cccnc2)c2onc(C)c2n1 | i
SMILES | Pf Dd2 growth
COCc1noc(CC2CCOC3(CCN(C(=O)NC4CCCCC4)CC3)C2)n1 (stereo not drawn) | i
O=c1c2nc(-c3cccc(C(F)(F)F)c3)ccc2ncn1Cc1ccccn1 | -7.8%[44.1 µM]
COc1cc2c(cc1OC)C(COc1ccc3c(C)cc(=O)oc3c1)N(C(=O)c1ccc(C)cc1)CC2 (stereo not drawn) | 11.2µM*
CCOc1ccc(N2CC(c3nc4ccccc4n3CCCCOc3ccc(OC)cc3)CC2=O)cc1 (stereo not drawn) | 12.6µM*
COc1cc2c(C(=O)N(C)c3cccc(C(F)(F)F)c3)cn(CC(C)C)c(=O)c2cc1OC | -16.7%
Cc1oc2c(c1C(=O)N(C)CCc1ccccn1)CN(Cc1cccc(F)c1)CC2 | -25.8%
O=C(NC1CCCN(c2cc(-c3ccc(F)cc3)[nH]n2)C1)c1ccc2c(c1)OCO2 (stereo not drawn) | i
COc1ccc(CN2C(=O)COC[C@H]2C(=O)NCc2ccc(F)cc2F)cc1OC | 58.1%
CC(C)CNC(=O)C1CCN(C(=O)c2ncn3c2COC(c2ccc(F)cc2)C3)CC1 (stereo not drawn) | -2.7%
CCCN1CCc2nc(C(=O)Nc3nc(C)cs3)oc2CC1 | -24.4%[44.1 µM]
CS(=O)(=O)N1CCCN(C(=O)NCc2ccc(F)cc2)CCNC(=O)CC1c1ccccc1 (stereo not drawn) | i
CCC1=C(c2ccc(C)cc2)S(=O)(=O)N=C1N1CCC(C(=O)NCCc2cccc(OC)c2)CC1 | 7.94µM*
Cc1cccc(C)c1NC(=O)C1CCN(S(=O)(=O)c2cccc3nsnc23)CC1 | 16.1%
CCOc1ccccc1N1CC(c2nc3ccccc3n2CCCCOc2cc(C)ccc2C)CC1=O (stereo not drawn) | -11.8%
O=C(c1cccnc1)N1CCC(c2noc(-c3cnccn3)n2)C1 (stereo not drawn) | 72.0%[5.79 µM]
CCOC(=O)c1cc(-c2ccccc2)n(CCC(=O)NCCc2ccc(OC)c(OC)c2)c1C | -8.1%
CC[C@@]1(O)CCN(C(=O)c2[nH]nc(-c3ccc(Cl)cc3)c2C)C[C@H]1O | 9.7%
COC(=O)c1ccccc1NC(=O)c1sc2nc(C)cc(C)c2c1NC(=O)c1ccccc1OC | 33.3%
COc1cc2cc(CNc3ccccc3)c(=O)n(CC(=O)Nc3cc(C)cc(C)c3)c2cc1OC | 11.2µM*
CC(C)C(=O)N1CCC(c2nc(C3CCOCC3)no2)C1 (stereo not drawn) | 19.1%
